Results on 7 compounds are retold here after PubChem BioAssay (NCATS).

Inconclusive results are not listed. A call without a number means that no potency is given here. Activity calls are given as the source filed them. Calls come from the whole dose curve; as a rule, active = well fitted curve in the direction sought with a large enough effect; inconclusive = small, poorly fitted or top-dose-only effect, or another doubt; inactive = no such curve, though single readings can be large; an effect the other way counts as inactive or inconclusive.

Glucagon-like peptide 1 receptor (Homo sapiens), sequence (P43220 whole entry, looked up): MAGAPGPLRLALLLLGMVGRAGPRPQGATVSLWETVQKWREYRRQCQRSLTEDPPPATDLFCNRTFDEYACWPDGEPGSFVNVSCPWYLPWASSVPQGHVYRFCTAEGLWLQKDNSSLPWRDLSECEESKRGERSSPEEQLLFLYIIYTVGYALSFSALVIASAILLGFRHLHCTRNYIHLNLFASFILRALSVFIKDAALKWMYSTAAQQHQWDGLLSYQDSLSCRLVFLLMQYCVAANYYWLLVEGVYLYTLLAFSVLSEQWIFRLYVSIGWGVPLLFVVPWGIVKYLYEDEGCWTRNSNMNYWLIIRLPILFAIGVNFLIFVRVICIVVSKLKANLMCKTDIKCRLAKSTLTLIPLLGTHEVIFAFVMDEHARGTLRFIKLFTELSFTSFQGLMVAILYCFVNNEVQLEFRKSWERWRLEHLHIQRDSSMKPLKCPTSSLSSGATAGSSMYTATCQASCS
Glutaminase kidney isoform, mitochondrial (Homo sapiens), sequence (O94925 whole entry, looked up, canonical isoform): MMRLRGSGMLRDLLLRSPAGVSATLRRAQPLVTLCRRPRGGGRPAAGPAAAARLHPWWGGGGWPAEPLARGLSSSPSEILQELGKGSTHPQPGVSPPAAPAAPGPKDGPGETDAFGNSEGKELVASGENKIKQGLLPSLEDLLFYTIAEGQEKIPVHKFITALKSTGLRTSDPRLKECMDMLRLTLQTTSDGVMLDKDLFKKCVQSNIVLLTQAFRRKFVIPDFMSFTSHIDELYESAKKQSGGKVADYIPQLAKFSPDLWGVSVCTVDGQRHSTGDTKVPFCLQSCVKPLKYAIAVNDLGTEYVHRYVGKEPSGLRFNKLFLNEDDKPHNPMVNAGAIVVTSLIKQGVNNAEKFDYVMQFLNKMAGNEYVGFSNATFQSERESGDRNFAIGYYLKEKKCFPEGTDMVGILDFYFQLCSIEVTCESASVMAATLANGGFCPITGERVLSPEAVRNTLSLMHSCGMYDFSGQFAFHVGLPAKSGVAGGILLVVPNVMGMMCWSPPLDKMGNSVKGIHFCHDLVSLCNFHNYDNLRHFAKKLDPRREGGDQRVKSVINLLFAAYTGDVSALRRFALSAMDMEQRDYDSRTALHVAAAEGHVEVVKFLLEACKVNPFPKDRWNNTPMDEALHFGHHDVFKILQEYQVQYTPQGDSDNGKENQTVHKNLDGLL

One test addresses Glutaminase kidney isoform, mitochondrial (Homo sapiens) (UniProt O94925). As to the kind of experiment: qHTS for Inhibitors of Glutaminase (GLS): LOPAC Validation (AID 624146). Note: nearly all actives have a fitted effect of over 60% in size. Note: potency is the fitted concentration of half-maximal effect. To be noted: glutaminase enzyme activity inhibition; series mostly up to 46.1 µM. An outline of the steps: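 Enzyme dispensed in phosphate buffer (45 mM, pH 8.2, 0.02% Tween-20), compounds pinned in, then 1 mM L-glutamine solution and the glutamate oxidase–HRP–Amplex Red mix added; fluorescence read immediately and again after 30 min at room temperature.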
In general terms: Quantitative high-throughput screening tests each substance at several concentrations.
As to `Nc1ncnc2n[nH]c(Nc3ccc(F)cc3)c12`, the Potency was 10 µM (active).
`O=C1NC(=O)/C(=C/c2ccc3c(c2)OC(F)(F)O3)S1`: the Potency result was “inactive”.
Consider `Clc1ccc2c(c1)N=C(N1CCNCC1)c1ccccc1N2`, for which the Potency entry was “inactive”.
On to `COC(=O)C1=CO[C@@H](O)[C@@H]2C(CO)=CC[C@H]12`, for which the Potency result was “inactive”.
Take `CCN(CC)CCNC(=O)c1ccc(NS(C)(=O)=O)cc1`: the Potency result is “inactive”.
Take `Cc1nn(-c2ccccc2)c(C)c1/C=N/N1CCN(Cc2ccccc2)CC1`: the Potency entry is “inactive”.

Tested on in a further test: not listed separately
As to the kind of experiment: qHTS of Trypanosoma Brucei Inhibitors: LOPAC Validation (AID 624147). The following applies: purified enzyme assay, luminescence, 45 min; series mostly up to 57.5 µM. The gist of the method: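 Readout: single end-point luminescence (Kinase-Glo Plus, 10 min). Reaction conditions were TbPYK/substrate plus 130 uM ADP, 45 min at RT, pH 7.2 TEA buffer. No-enzyme wells served as controls, and data were normalized before concentration-response fitting.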
`Nc1ncnc2n[nH]c(Nc3ccc(F)cc3)c12`: the call was inactive.
`O=C1NC(=O)/C(=C/c2ccc3c(c2)OC(F)(F)O3)S1`: the call was inactive.
Regarding `Clc1ccc2c(c1)N=C(N1CCNCC1)c1ccccc1N2`, the compound was called inactive.
On to `COC(=O)C1=CO[C@@H](O)[C@@H]2C(CO)=CC[C@H]12`, for which the outcome was inactive.
Turning to `CCN(CC)CCNC(=O)c1ccc(NS(C)(=O)=O)cc1`, the outcome was inactive.
For the compound `N[C@@H](Cn1ccc(=O)c(O)c1)C(=O)O`, the compound was called inactive.
On to `Cc1nn(-c2ccccc2)c(C)c1/C=N/N1CCN(Cc2ccccc2)CC1`, for which the result was inactive.

The target in the next test is Glucagon-like peptide 1 receptor (Homo sapiens) (UniProt P43220). Description: qHTS of GLP-1 Receptor Agonists: LOPAC Validation (AID 624148).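 Note: higher luminescence signal means agonism.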 To be noted: GLP-1R agonist cell assay; series mostly up to 46.1 µM. The gist of the method:
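HEK293 cells stably co-expressing a cAMP-responsive luciferase reporter and a hypersensitive GLP-1R were plated 12 h at 37 °C and exposed to compounds for 4-6 hr at 37 °C, 5% CO2. Luminescence was read 12 min after adding detection reagent.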
Consider `Nc1ncnc2n[nH]c(Nc3ccc(F)cc3)c12`, for which the result was inactive.
On to `O=C1NC(=O)/C(=C/c2ccc3c(c2)OC(F)(F)O3)S1`, for which the compound was called inactive.
Regarding `Clc1ccc2c(c1)N=C(N1CCNCC1)c1ccccc1N2`, the result was inactive.
On to `COC(=O)C1=CO[C@@H](O)[C@@H]2C(CO)=CC[C@H]12`, for which the call was inactive.
`CCN(CC)CCNC(=O)c1ccc(NS(C)(=O)=O)cc1`: the call was inactive.
For `N[C@@H](Cn1ccc(=O)c(O)c1)C(=O)O`, the call was inactive.
With `Cc1nn(-c2ccccc2)c(C)c1/C=N/N1CCN(Cc2ccccc2)CC1`, the call was inactive.

Tested on in another test: not listed separately
Description: qHTS of Nrf2 Activators: LOPAC Validation (AID 624149). To be noted: Nrf2/ARE reporter cell assay; series mostly up to 46.1 µM. The gist of the method: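 Cells (AREc32_Fluc) are plated at 1000 per well in OPTI-MEM containing 5% FBS and left overnight. Compounds are pinned in and incubated 24 hr at 37 deg C, and firefly luciferase is detected with Steady-Glo.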
As to `Nc1ncnc2n[nH]c(Nc3ccc(F)cc3)c12`, the outcome was inactive.
For `O=C1NC(=O)/C(=C/c2ccc3c(c2)OC(F)(F)O3)S1`, the compound was called inactive.
For the compound `Clc1ccc2c(c1)N=C(N1CCNCC1)c1ccccc1N2`, the compound was called inactive.
Turning to `COC(=O)C1=CO[C@@H](O)[C@@H]2C(CO)=CC[C@H]12`, the call was inactive.
For `CCN(CC)CCNC(=O)c1ccc(NS(C)(=O)=O)cc1`, the compound was classed as inactive.
On the same count and under the same terms, for `N[C@@H](Cn1ccc(=O)c(O)c1)C(=O)O` the value was “inactive”; for `Cc1nn(-c2ccccc2)c(C)c1/C=N/N1CCN(Cc2ccccc2)CC1`, “inactive”.

Tested on in the next test: not listed separately
Description: HTS Assay for Allosteric Antagonists of the Human D2 Dopamine Receptor: Hit Validation in HTRF (AID 624455).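 Note: stable D1 dopamine receptor cell line scored for blocking the D1 response.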 To be noted: Cells stably expressing D1 dopamine receptor, inhibition mode; series mostly up to 46.1 µM. An outline of the steps:
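Inhibition of the D1-mediated response is measured by HTRF in cells that stably express the D1 dopamine receptor. Compounds reaching this step are hits from calcium-flux antagonism testing at EC80 dopamine in inducible Hek293 Trex D2 cells.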
(In general: Time-resolved FRET reads energy transfer from a long-lived donor to a nearby acceptor.)
Consider `Nc1ncnc2n[nH]c(Nc3ccc(F)cc3)c12`, for which the call was inactive.
As for `O=C1NC(=O)/C(=C/c2ccc3c(c2)OC(F)(F)O3)S1`, the result was inactive.
Take `Clc1ccc2c(c1)N=C(N1CCNCC1)c1ccccc1N2`: the compound was classed as inactive.
For `COC(=O)C1=CO[C@@H](O)[C@@H]2C(CO)=CC[C@H]12`, the compound was called inactive.
On the same count and under the same terms, under `CCN(CC)CCNC(=O)c1ccc(NS(C)(=O)=O)cc1` stands “inactive”; under `N[C@@H](Cn1ccc(=O)c(O)c1)C(=O)O`, “inactive”.
On to `Cc1nn(-c2ccccc2)c(C)c1/C=N/N1CCN(Cc2ccccc2)CC1`, for which the compound was classed as inactive.
